Experimental data as given in PubChem BioAssay (NCI).
About 83,000 compounds went through this panel and 20% of them were active in at least one assay; those are over-represented in the sample as a whole.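 Single-dose data. Exposure time 48 hours. Values below 10 considered active.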 Values without a mark were called inactive.

These compounds were tested on MDA-MB-468 breast (assay: NCI-60 one-dose screen, 48 h (100 = growth as untreated, 0 = no growth, -100 = all killed)). Details: 10 µM unless noted.
`Nc1c(C(=O)Nc2cccc3ccccc23)sc2nc3c(cc12)COCC3` gave a growth of 38.6%.
For `O=c1[nH]c(=S)[nH]c2nc[nH]c12`, the growth was 100%.
With `O=C1c2cc(Br)ccc2-n2c1nc1cc(Br)ccc1c2=O` the growth was 76.6%.
